# Where “and” joins values, the source holds several entries; their conditions need not be identical. Equal entries are not always repeated. Among all 2,000 compounds or so, about 100 (5%) were called active. This is one part of a sample in which actives are shown more often than they occur. Cut-off read from the data, not from the text of the source: active = z-score above about 2; inactive = the rest. Some structures have more than one record in an assay (separate samples or runs), and their calls can disagree.
# Experiment: supercomplex reporter luminescence per Hoechst cell count – Hoechst nuclei count (AID 1645838);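 note: control cybrid cells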;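 for z-score: higher means more mitochondrial supercomplex formation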
# Settings: Cells, luminescence/Hoechst cell count ratio; for z-score: stronger effect = higher value; for cell count: measured here: cell number, Hoechst nuclei count
# [1] = library stock concentration (final well concentration not given) 80 uM
# [2] = library stock concentration (final well concentration not given) 400 uM
# [3] = library stock concentration (final well concentration not given) 2 mM
# [4] = library stock concentration (final well concentration not given) 10 mM
# [5] = library stock concentration (final well concentration not given) 46 uM
# [6] = library stock concentration (final well concentration not given) 278 uM
# [7] = library stock concentration (final well concentration not given) 1.67 mM
compound,measurement,setting,value
Oc1cc(-c2nc(-c3ccccc3)[nH]c2-c2ccncc2)ccc1Cl,outcome,library stock 10 mM,inactive; censored for cell count
same,z-score,[1],-0.487 (inactive)
same,z-score,[2],0.0422 (inactive)
same,z-score,[3],0.88 (inactive)
same,cell count,[1],6330
same,cell count,[2],6400
same,cell count,[3],5020
CS(=O)c1ccc(-c2nc(-c3ccc(F)cc3)c(-c3ccncc3)[nH]2)cc1 (centres undefined),z-score,,-1.15 (inactive)
same,cell count,,5830
CN(C)CCOc1ccc(-c2nc(-c3ccc4c(c3)CCC4=NO)c(-c3ccncc3)[nH]2)cc1,outcome,library stock 10 mM,inactive; censored for cell count
same,z-score,[1],-0.227 (inactive)
same,z-score,[2],0.545 (inactive)
same,z-score,[3],2.41 (active)
same,cell count,[1],4650
same,cell count,[2],4190
same,cell count,[3],3060
NC(N)=NCCCC(NC(=O)COCC(c1ccccc1)c1ccccc1)C(=O)O (centres undefined),z-score,[1],-0.24 (inactive)
same,z-score,[2],-0.0902 (inactive)
same,z-score,[3],-0.0766 (inactive)
same,z-score,[4],0.102 (inactive)
same,cell count,[1],5010
same,cell count,[2],5210
same,cell count,[3],5170
same,cell count,[4],4630
CC(C)OC(=O)CCCC=CCC1C(O)CC(O)C1C=CC(F)(F)COc1ccccc1 (centres undefined),z-score,[1],-0.387 (inactive)
same,z-score,[2],-0.505 (inactive)
same,z-score,[3],-0.421 (inactive)
same,z-score,[4],-0.49 (inactive)
same,cell count,[1],6260
same,cell count,[2],6740
same,cell count,[3],6050
same,cell count,[4],5570
NC(CSCCB(O)O)C(=O)O (centres undefined),z-score,[5],-0.211 (inactive)
same,z-score,[6],-0.0225 (inactive)
same,z-score,[7],-0.355 (inactive)
same,z-score,[4],-0.293 (inactive)
same,cell count,[5],6150
same,cell count,[6],5500
same,cell count,[7],6170
same,cell count,[4],6060
Cn1cnc2c(F)c(Nc3ccc(Br)cc3Cl)c(C(=O)NOCCO)cc21,outcome,library stock 10 mM,inactive; censored for cell count
same,z-score,[1],0.846 (inactive)
same,z-score,[2],0.791 (inactive)
same,z-score,[3],2.06 (active)
same,cell count,[1],3770
same,cell count,[2],3780
same,cell count,[3],2320
O=C(NOCC1CC1)c1ccc(F)c(F)c1Nc1ccc(I)cc1Cl,outcome,library stock 10 mM,inactive; censored for cell count
same,z-score,[1],0.248 (inactive)
same,z-score,[2],0.901 (inactive)
same,z-score,[3],1.33 (inactive)
same,cell count,[1],4290
same,cell count,[2],3900
same,cell count,[3],3870
Cn1cnc2c(F)c(Nc3ccc(Br)cc3F)c(C(=O)NOCCO)cc21,outcome,library stock 10 mM,inactive; censored for cell count
same,z-score,[1],0.694 (inactive)
same,z-score,[2],1.23 (inactive)
same,z-score,[3],1.53 (inactive)
same,cell count,[1],5250
same,cell count,[2],4630
same,cell count,[3],2640
COc1cc(C=C(C#N)C(=O)Nc2nnc(C(F)(F)F)s2)ccc1OCc1ccc(C(F)(F)F)cc1C(F)(F)F,z-score,[5],-0.188 (inactive)
same,z-score,[6],-0.247 (inactive)
same,z-score,[7],-0.448 (inactive)
same,z-score,[4],-0.612 (inactive)
same,cell count,[5],7210
same,cell count,[6],7400
same,cell count,[7],7340
same,cell count,[4],7260
CS(=O)(=O)N1CCN(Cc2cc3nc(-c4cccc5[nH]ncc45)nc(N4CCOCC4)c3s2)CC1,outcome,library stock 10 mM,inactive; censored for cell count
same,z-score,[5],-0.278 (inactive)
same,z-score,[1],0.147 (inactive)
same,z-score,[6],-0.083 (inactive)
same,z-score,[2],0.745 (inactive)
same,z-score,[7],0.769 (inactive)
same,z-score,[3],1.48 (inactive)
same,cell count,[5],5360
same,cell count,[1],3950
same,cell count,[6],4950
same,cell count,[2],3220
same,cell count,[7],2910
same,cell count,[3],2350
Oc1cccc(-c2nc(N3CCOCC3)c3oc4ncccc4c3n2)c1,z-score,,2.15 (active)
same,cell count,,3000
Oc1cccc(-c2nc(N3CCOCC3)c3sccc3n2)c1,z-score,,3.96 (active)
same,cell count,,2940
CC(C)c1ccccc1OC(=O)NCCc1ccc2ccccc2c1,z-score,[5],-0.152 (inactive)
same,z-score,[6],0.0918 (inactive)
same,z-score,[7],-0.615 (inactive)
same,z-score,[4],-0.366 (inactive)
same,cell count,[5],6770
same,cell count,[6],6210
same,cell count,[7],7330
same,cell count,[4],5910
COc1cc(C(=O)N(CCC2CCCN2C)CC(C)=Cc2ccccc2F)cc(OC)c1OC (centres undefined),z-score,[5],0.184 (inactive)
same,z-score,[6],-0.112 (inactive)
same,z-score,[7],0.132 (inactive)
same,z-score,[4],0.652 (inactive)
same,cell count,[5],6990
same,cell count,[6],6820
same,cell count,[7],6680
same,cell count,[4],5820
CC#CCC(C)[C@H](O)/C=C/[C@@H]1[C@H]2C/C(=C\CCCC(=O)O)C[C@H]2C[C@H]1O (some centres undefined),z-score,,-0.395 (inactive)
same,cell count,,5310
OC(COc1cccc2ncccc12)CN1CCN(C2c3ccccc3C3C(c4ccccc42)C3(F)F)CC1 (centres undefined),z-score,[1],0.371 (inactive)
same,z-score,[2],0.508 (inactive)
same,z-score,[3],0.497 (inactive)
same,z-score,[4],-1.87 (inactive)
same,cell count,[1],4630
same,cell count,[2],4580
same,cell count,[3],4340
same,cell count,[4],3800
O=C(c1cccs1)c1ccc(OCCCO)c(Cl)c1Cl,z-score,,-0.51 (inactive)
same,cell count,,5410
CC1CC2OC2C=CC=CC(=O)Cc2c(Cl)c(O)cc(O)c2C(=O)O1 (centres undefined),outcome,library stock 278 µM,inactive; censored for cell count
same,outcome,library stock 1.67 mM,inactive; censored for cell count
same,outcome,library stock 10 mM,inactive; censored for cell count
same,z-score,[5],-0.774 (inactive)
same,cell count,[5],7560
CCCCC[C@@](C)(O)/C=C/[C@H]1C(=O)C[C@H](O)[C@@H]1C/C=C\CCCC(=O)O,z-score,,-0.768 (inactive)
same,cell count,,5670
O=c1ncccn1C1OC(CO)C(O)C1O (centres undefined),z-score,[5],-0.336 (inactive)
same,z-score,[6],-0.313 (inactive)
same,z-score,[7],-0.302 (inactive)
same,z-score,[4],0.386 (inactive)
same,cell count,[5],5670
same,cell count,[6],5220
same,cell count,[7],4780
same,cell count,[4],3500
c1cc2c(cc1C1CCCCC1)c1c3n2CCNC3CCC1 (centres undefined),z-score,[5],-0.207 (inactive)
same,z-score,[6],-0.279 (inactive)
same,z-score,[7],0.239 (inactive)
same,z-score,[4],3.28 (active)
same,cell count,[5],6430
same,cell count,[6],6250
same,cell count,[7],6160
same,cell count,[4],4320
CCCCCCCC/C=C\CCCCCCCC(=O)NCCS(=O)(=O)O,z-score,,-0.251 (inactive)
same,cell count,,5290
CCCCCCCCCCCCC/C=C/[C@H](O)[C@@H](CO)NC(=O)CCCCCCCCCCCCCCCCCCCCCCC,z-score,,0.79 (inactive)
same,cell count,,5520
O=C(O)CCC/C=C\CC1C2CCC(O2)C1CNNC(=O)Nc1ccccc1 (centres undefined),z-score,,-0.631 (inactive)
same,cell count,,5630
Cc1ccc(NC(=O)c2cccc(C(C)(C)C#N)c2)cc1Nc1ccc2ncn(C)c(=O)c2c1,outcome,library stock 10 mM,inactive; censored for cell count
same,z-score,[5],-0.155 (inactive)
same,z-score,[1],1.5 (inactive)
same,z-score,[6],0.171 (inactive)
same,z-score,[2],1.71 (inactive)
same,z-score,[7],0.888 (inactive)
same,z-score,[3],2.43 (active)
same,z-score,[4],3.11 (active)
same,cell count,[5],6500
same,cell count,[1],3700
same,cell count,[6],6060
same,cell count,[2],3410
same,cell count,[7],4330
same,cell count,[3],2280
same,cell count,[4],1960
Cc1ccc(C(=O)Nc2cccc(C(F)(F)F)c2)cc1Nc1cncc(C(N)=O)c1,z-score,[1],-0.656 (inactive)
same,z-score,[2],-0.351 (inactive)
same,z-score,[3],-0.861 (inactive)
same,z-score,[4],-0.825 (inactive)
same,cell count,[1],4950
same,cell count,[2],4630
same,cell count,[3],5070
same,cell count,[4],4410
Cc1ccc(C(=O)Nc2cccc(C(F)(F)F)c2)cc1Nc1nc(-c2cccnc2)nc2c1cnn2C,outcome,library stock 10 mM,inactive; censored for cell count
same,z-score,[1],-0.121 (inactive)
same,z-score,[2],0.0935 (inactive)
same,z-score,[3],1.5 (inactive)
same,cell count,[1],5540
same,cell count,[2],5440
same,cell count,[3],3810
CCCCC(C)(C)[C@H](O)/C=C/[C@@H]1[C@@H](C/C=C\CCCC(=O)O)[C@@H](O)C[C@H]1O,z-score,,-0.23 (inactive)
same,cell count,,5200
CCCCC/C=C\C=C\C(O)CCCCCCCC(=O)OC[C@@H](COC(=O)CCCCCCC/C=C\C=C\C(O)CCCCC)OC(=O)CCCCCCC/C=C\C=C\C(O)CCCCC (some centres undefined),z-score,,-0.295 (inactive)
same,cell count,,5700
CC(=O)c1ccc2c(c1)c1cc(C(C)=O)ccc1n2CCNC(C)C,outcome,library stock 2 mM,inactive; censored for cell count
same,outcome,library stock 10 mM,inactive; censored for cell count
same,z-score,[1],0.38 (inactive)
same,z-score,[2],4.83 (active)
same,cell count,[1],5240
same,cell count,[2],2850
CCCCCC(=O)CC[C@@H]1[C@@H](C/C=C\CCCC(=O)O)[C@@H](O)C[C@H]1O,z-score,,0.125 (inactive)
same,cell count,,5560
CCCCCCCCCCCCCCCCCCOC[C@H](COP(=O)([O-])OCC[N+](C)(C)C)OC(C)=O,z-score,,-1.9 (inactive)
same,cell count,,5980
CCN(CC)Cc1ccc(C(=O)N(CCc2ccccc2OC)C2CCNC2)cc1 (centres undefined),z-score,[1],0.157 (inactive)
same,z-score,[2],0.267 (inactive)
same,z-score,[3],0.915 (inactive)
same,z-score,[4],3.1 (active)
same,cell count,[1],5850
same,cell count,[2],5490
same,cell count,[3],4680
same,cell count,[4],3340
C[C@@H]1C[C@H]2O[C@@H]2/C=C\C=C\C(=O)Cc2c(Cl)c(O)cc(O)c2C(=O)O1,outcome,,inactive; censored for cell count
CCOc1cc(CC(=O)NC(CC(C)C)c2ccccc2N2CCCCC2)ccc1C(=O)O (centres undefined),z-score,[5],-0.125 (inactive)
same,z-score,[6],-0.238 (inactive)
same,z-score,[7],-0.332 (inactive)
same,z-score,[4],-0.204 (inactive)
same,cell count,[5],4820
same,cell count,[6],5070
same,cell count,[7],5220
same,cell count,[4],4740
O=C(O)C1CCC(c2cc3cccnc3c(-c3cccc(F)c3)n2)CC1 (centres undefined),z-score,[5],0.62 (inactive)
same,z-score,[6],1.24 (inactive)
same,z-score,[7],1.5 (inactive)
same,z-score,[4],1.76 (inactive)
same,cell count,[5],6220
same,cell count,[6],6290
same,cell count,[7],5980
same,cell count,[4],6420
COc1cccc2cc(-c3nc(C4CCC(C(=O)O)CC4)n4ncnc(N)c34)[nH]c12 (centres undefined),outcome,library stock 10 mM,inactive; censored for cell count
same,z-score,[1],-0.563 (inactive) and 0.107 (inactive)
same,z-score,[2],-0.188 (inactive) and 0.529 (inactive)
same,z-score,[3],1.25 (inactive) and 2.27 (active)
same,cell count,[1],4660 and 5660
same,cell count,[2],3600 and 4570
same,cell count,[3],2190 and 2510
COc1ccc(/C=C/c2cc(O)cc(O)c2)cc1O,outcome,,inactive; censored for cell count
C=CCn1c(=O)c2cnc(Nc3ccc(N4CCN(C)CC4)cc3)nc2n1-c1cccc(C(C)(C)O)n1,outcome,library stock 1.67 mM,inactive; censored for cell count
same,outcome,library stock 10 mM,inactive; censored for cell count
same,z-score,[5],-0.147 (inactive)
same,z-score,[6],-0.118 (inactive)
same,cell count,[5],4940
same,cell count,[6],4830
Cc1cnc(Nc2ccc(OCCN3CCCC3)cc2)nc1Nc1cccc(S(=O)(=O)NC(C)(C)C)c1,outcome,library stock 10 mM,inactive; censored for cell count
same,z-score,[5],-0.00359 (inactive)
same,z-score,[6],-0.105 (inactive)
same,z-score,[7],5.46 (active)
same,cell count,[5],4980
same,cell count,[6],5010
same,cell count,[7],2610
CN(c1ccccc1CNc1nc(Nc2ccc3c(c2)CC(=O)N3)ncc1C(F)(F)F)S(C)(=O)=O,outcome,library stock 2 mM,inactive; censored for cell count
same,outcome,library stock 10 mM,inactive; censored for cell count
same,z-score,[1],0.0927 (inactive)
same,z-score,[2],0.505 (inactive)
same,cell count,[1],4980
same,cell count,[2],4440

# Source: PubChem BioAssay AID1645838 (ICCB-Longwood Screening Facility, Harvard Medical School, 2021)
